# According to PubChem BioAssay (NCI):
# “And” between values parts separate entries of the source, which are not always exact repeats. Equal entries are not always repeated. About 83,000 compounds went through this panel and 20% of them were active in at least one assay; those are over-represented in the sample as a whole.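 48-hour exposure, single concentration, 96-well plates; percent growth endpoint where 0 means no net growth. Active: below 10.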 The source made the active and inactive calls.
# Test system: MDA-MB-468 breast
# Experiment: NCI-60 one-dose screen, 48 h (100 = growth as untreated, 0 = no growth, -100 = all killed)
# Settings: 10 µM unless noted
row,SMILES,growth
1,O=c1[nH][n+](-c2ccc(Br)cc2)no1,86.1% (inactive)
2,Cc1nn(-c2ccccc2)c(N2CCCCC2)c1/C=N/NC(=O)Cn1c(=O)sc2ccccc21,85.5% (inactive)
3,N#Cc1cnn2c(-c3ccc(Cl)cc3)nc(NCCc3ccccc3)nc12,110% (inactive)
4,CC(C)(C)c1ccc(-c2nnc(-c3nc4ccccc4nc3Cl)o2)cc1,7.12% (active)
5,O=C1COCCN1c1ccc(NCc2cn(Cc3ccc(F)cc3)c3ccccc23)cc1,-66.9% (active)
6,O=C(NO)c1ccc(Cn2c(=O)n(CCc3ccc(O)cc3)c(=O)c3ccccc32)cc1,29.8% (inactive)
7,CCC(C#N)(CC)c1ccccc1,105% (inactive)
8,COc1cc(C2C3=C(COC3=O)Nc3cc4c(cc32)OCO4)cc2c1OCO2 (stereo unspecified),-10.3% (active)
9,CCCCN1CCN(c2ccc3nc(-c4ccc5nc(-c6ccc(OC)c(OC)c6)[nH]c5c4)[nH]c3c2)CC1,-74.9% (active)
10,CC1=C(/C=C/C(C)=C/C=C/C(C)=C/C(=O)O)C(C)(C)CCC1,99.9% (inactive) and 110% (inactive)
11,CC(=O)c1cccc(NS(=O)(=O)c2ccc(C)cc2)c1,77.3% (inactive)
12,Cc1onc2c(-c3ccccc3)n[nH]c(=O)c12,98.3% (inactive)
13,Nc1ncnc2[nH]ncc12,-20.3% (active)
14,CN(C)c1ccc(/C=c2\sc3nc4ccccc4n3c2=O)cc1,78.4% (inactive)
15,COc1ccc(OC)c(/C=C/c2nnc(Nc3ccc(Cl)cc3)o2)c1,66% (inactive)
16,COc1ccc(OC)c(Cn2cc3c(c2)-c2oncc2CC3)c1,3.48% (active)
